# Bioassay records from PubChem BioAssay.
# ClpP mod: qHTS Assay for Activators of ClpP; AID 651965, 2013; actives 1.9% (n = 340,000); Potency, µM (top dose mostly 57.5 µM); purified B. subtilis ClpP, FRET peptide cleavage, 20 min; ATP-dependent Clp protease proteolytic subunit (Bacillus subtilis (strain 168)), P80244; active = well fitted falling curve with a large enough effect; inconclusive = small, poorly fitted or top-dose-only effect; inactive = no such curve, though single readings can be large or run the other way; note: the source files actives as falling curves though it sought activators and does not explain the sign; nearly all actives have a fitted effect of over 65% in size
# Target sequence (P80244 whole entry, looked up): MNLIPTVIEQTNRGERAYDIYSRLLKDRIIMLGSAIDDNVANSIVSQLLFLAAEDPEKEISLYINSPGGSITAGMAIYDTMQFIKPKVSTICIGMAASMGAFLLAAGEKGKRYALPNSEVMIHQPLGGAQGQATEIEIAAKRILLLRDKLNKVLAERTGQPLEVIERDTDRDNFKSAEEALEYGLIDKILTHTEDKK
#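 Buffer: 100 mM Tris/HCl pH8, 100 mM KCl, 0.05% low protease BSA, 2.5% glycerol, 0.01% Tween-20. ClpP 10 microg/mL final; 20 min RT; delta FRET normalized to ADEP and DMSO controls.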
# TDP1 inh: inhibitors of human tyrosyl-DNA phosphodiesterase TDP1. Q9NUW8. recombinant TDP1, AlphaScreen DNA substrate cleavage. Potency, µM (series often up to 130 µM), hits mostly inhibitors. actives 0.28% (n = 350,000); note: nearly all actives have a fitted effect of over 40% in size
#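 Compounds were preincubated with Tdp1 (1 nM final) for 15 min at room temperature before substrate (15 nM final) started a 5 min reaction; beads (10 ug/ml final) were then added for 10 min before AlphaScreen detection.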
# TDP1 cell CPT: DT40-hTDP1 cell growth loss with CPT; chicken DT40 Tdp1-/-;hTDP1 cells + 20 nM CPT, ATP luminescence, 48 h; Potency, µM (series often up to 46.2 µM), usual class: inhibitors; actives 12% (n = 420,000); AID 686979; note: nearly all actives have a fitted effect of over 55% in size
#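 Cell growth measured by CellTiter-Glo luminescence after a minimum 48 h, 37 C compound exposure with 20 nM CPT in Tdp1-knockout DT40 cells stably expressing hTDP1, seeded 400/well; qHTS titration format.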
# DT40 TDP1 no CPT: qHTS for Inhibitors of human tyrosyl-DNA phosphodiesterase 1 (TDP1): qHTS in cells in absence of CPT | DT40 Tdp1-/- hTDP1 cells, no CPT, ATP luminescence, 48 h | Potency, µM (series often up to 46.2 µM), hits mostly inhibitors | actives 15% (n = 420,000) | AID 686978, 2013; note: nearly all actives have a fitted effect of over 55% in size
#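 Compound effects on proliferation are scored in DT40 Tdp1-/-;hTDP1 cells in the absence of CPT. ATP levels (CellTiter-Glo luminescence) are recorded after a ≥48 hr, 37 °C incubation.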
# Hits are given with their value; . = inactive; ? = inconclusive; / = not tested or not shown; ! = not confirmed by another sample. Hits are enriched below; roughly 17% of the tested compounds scored in any of these assays. Unless noted, calls come from the whole dose curve; as a rule, active = well fitted curve in the direction sought with a large enough effect; inconclusive = small, poorly fitted or top-dose-only effect, or another doubt; inactive = no such curve, though single readings can be large; an effect the other way counts as inactive or inconclusive.
SMILES,ClpP mod,TDP1 inh,TDP1 cell CPT,DT40 TDP1 no CPT
COc1cc(CCNc2ccc3nnc(-c4ccccc4)n3n2)cc(OC)c1OC,.,.,16µM,10µM
Cc1cccc(CCN=c2c([N+](=O)[O-])nn(-c3ccccc3)n2O)c1,.,.,14.6µM,?
CCN(C[C@H]1N[C@@](Cc2ccccc2)(C(=O)OC)[C@H]2C(=O)N(Cc3ccccc3)C(=O)[C@@H]12)C(=O)Nc1ccc(C(F)(F)F)cc1,.,.,2.6µM,3.7µM
COc1ccc(-n2c(=O)[nH]c3cc(C(=O)NCCc4ccccc4)ccc3c2=O)cc1OC,.,.,?,18.4µM!
CC12CCC(=O)CC1CCC1C2CCC2(C)C1CCC2(O)C(=O)CO (stereo not drawn),.,/,.,.
Fc1ccc(-n2ncc3c(NCCCc4ccccc4)ncnc32)cc1,.,.,?,?
O=Cc1ccc2c(c1)OCCOCCOCCOCCO2,.,/,.,.
CCCc1[nH]nc2c1C(c1ccc(OC)c(CSC3=NCCS3)c1)C(C#N)=C(N)O2 (stereo not drawn),.,.,?,21µM
COc1ccccc1OC(=O)CCN1c2ccccc2Sc2ccccc21,.,.,.,.
O=C(CN1CCN(Cc2ccccc2)CC1)N1CCCc2c1c(=O)oc1ccc(O)cc21,.,.,23.1µM,?
O=C(C[n+]1cc(Br)cc2ccccc21)c1ccc(Br)cc1,.,/,?,?
Cc1cccc(CNc2cc(-c3ccccc3C)ncn2)c1,/,/,15µM,6.5µM
Cc1cnc(C(=O)OCC(=O)c2c(N)n(CC(C)C)c(=O)n(C)c2=O)cn1,.,.,.,?
COc1ccc(CN2CC[C@H]3C=CC[C@@H](C(=O)NC4CCCCC4)[C@H]3C2=O)cc1OC,.,/,.,.
O=C1CCC[C@@H]2CC(NCc3ccc(Cl)c(Cl)c3)C[C@@H]3CCN1[C@H]23 (stereo partly drawn),/,.,/,/
CCOC(=O)C1=C(O)/C(=C/c2ccc(CNC(=O)C(=O)Nc3ccc(C)cc3)o2)N=C1C,.,.,?,6.51µM
O=C(NCc1cccnc1)/C(=C\c1ccc(-c2ccc(Br)cc2)o1)S(=O)(=O)c1ccccc1,.,.,2.91µM,3.26µM
CCCCC(=O)OCC(=O)N1N=C(c2c[nH]c3ccccc23)C(O)C1c1ccc(OC)cc1 (stereo not drawn),.,/,?,?
O=C(N/N=C/c1ccccc1OCc1ccccc1)c1cccnc1,.,.,?,29µM
Cc1cccn2c(=O)c(C(=O)NCCc3ccc(S(N)(=O)=O)cc3)c(O)nc12,?,.,.,.
Cc1ccc(CNC(=O)COc2ccc(S(=O)(=O)N3CCOCC3)cc2)cc1,/,.,.,.
O=C1CCCN1CCCN=c1c([N+](=O)[O-])nn(-c2ccc(Cl)cc2)n1O,/,.,3.26µM,6.51µM
COc1ccc(NS(=O)(=O)c2cccc(C(=O)NCC(c3ccc(OC)cc3)N3CCCC3)c2)cc1 (stereo not drawn),28.2µM,.,13µM,?
CCN(CC)CCOC(=O)c1ccc(N/C=C(/C#N)c2nc(-c3ccc(OC)cc3)cs2)cc1,.,/,4.1µM,4.6µM
C(=C\c1ccnc2ccccc12)/c1cccnc1,.,/,?,13µM
SMILES,ClpP mod,TDP1 inh,TDP1 cell CPT,DT40 TDP1 no CPT
Cc1cc(C)cc(NC(=O)CCCn2c(=O)c3cccn3c3ccccc32)c1,.,.,.,.
OCC1CSC(=S)N1Cc1ccccc1 (stereo not drawn),.,/,?,?
CCCCC(=O)N1CC(=O)Nc2ccc(F)cc2C1c1ccccc1 (stereo not drawn),/,/,.,.
Cc1ccc(N(Cc2cccs2)C(=O)COc2cccc(C)c2)cc1,.,.,?,23µM
O=Cc1cn(CC(=O)Nc2ccc3c(c2)OCO3)c2ccccc12,/,.,?,16µM
CCCn1c(=O)n(-c2ccccc2)c(=O)c2sc3ccccc3c21,.,.,.,?
O=C1NC(c2cccc3ccccc23)Nc2ccc(Cl)cc21 (stereo not drawn),?,/,0.46µM,0.58µM
Cc1ccc(OCC(=O)Nc2cccc(C(=O)OCc3cc(=O)n4c(C)csc4n3)c2)cc1,.,.,?,?
O=C(NCc1ccncc1)C1Cc2c(-c3ccccc3Oc3ccccc3)ccnc2O1 (stereo not drawn),.,/,13µM,16µM
COC(=O)c1cc(NC(=O)C(C)c2ccc(CC(C)C)cc2)ccc1O (stereo not drawn),/,.,20.6µM,?
CCCNC(=O)C1(C)CCCN(Cc2c3ccccc3nn2C)C1 (stereo not drawn),.,/,21µM,21µM
Cc1ccccc1CC1(CO)CCCN(Cc2ccccc2Cl)C1 (stereo not drawn),.,/,.,.
NC(=O)[C@@H]1CCCN1C(=O)c1cc(NC(=O)c2ccccc2)cc2ncn(C3CCCC3)c12,/,/,.,.
CCCC(=O)Nc1ccc2c(c1)C(=O)N(C)C[C@@H](OC)[C@H](C)CN(Cc1ccc(-c3ccccn3)cc1)[C@@H](C)CO2,.,/,?,23.1µM
CC1=NN(c2ccccc2)C(=O)C1N=Nc1ccc(N)cc1 (stereo not drawn),.,.,15µM,10µM
Cc1ccc(-c2cc(C(F)F)n3ncc(C(=O)N4CCCc5ccccc54)c3n2)cc1,.,.,?,.
COCC(Cc1ccccc1)NC(=O)Cn1cc(C)c(=O)[nH]c1=O (stereo not drawn),.,/,.,.
O=C(Nc1ccc(S(=O)(=O)N2CCCCC2c2cccnc2)cc1)c1ccc(F)cc1 (stereo not drawn),.,.,23µM,18µM
CC(C)Cc1ccc(C(C)C(=O)Nc2ncccn2)cc1 (stereo not drawn),/,.,.,?
Cc1cccc(-c2ncc(CN3CCCC(CO)(Cc4ccccc4C)C3)cn2)c1 (stereo not drawn),.,/,23µM,.
COc1cccc(N2CCN(c3c4c(nc5ncnn35)CCC4)CC2)c1,.,.,?,16µM
O=C(NCC(=O)N1CCC(Cc2ccccc2)CC1)c1ccc(Cl)cc1,.,.,16.4µM,?
CCn1cc(S(=O)(=O)c2ccc(C)cc2)c(=O)c2cc(F)c(N3CCCCCC3)cc21,.,.,16µM,18µM
COc1ccc2c(c1)[C@]1(C)CCC(=O)C[C@H]1CC2,/,.,.,.
CN(Cc1nc2ccccc2c(=O)[nH]1)C(=O)c1cccc(S(=O)(=O)N2CCCC2)c1,.,.,.,.
SMILES,ClpP mod,TDP1 inh,TDP1 cell CPT,DT40 TDP1 no CPT
O=C(NCCc1nc2ccccc2[nH]1)c1cc([N+](=O)[O-])cc([N+](=O)[O-])c1,.,.,.,.
COc1cccc(NC(=O)c2oc3ccccc3c2NC(=O)c2cc3ccccc3o2)c1,.,.,13µM,18µM
Cc1c2cnn(-c3ccccc3)c(=O)c2c(C)n1CC(=O)N1CCN(c2ccc(F)cc2)CC1,.,.,21µM,15µM
CC(=O)c1cccc(NS(=O)(=O)c2ccc3[nH]c4c(c3c2)CCCCC4)c1,.,.,20.6µM,16.4µM
CC(=O)c1ccc(OC(C)C(=O)NCC2(N3CCOCC3)CCCCC2)cc1 (stereo not drawn),.,.,?,?
OCCOCCNc1ncnc2c1cnn2-c1ccccc1,?,.,.,.
